Test results as given in the antibiotic and cytotoxicity screens of Wong et al. (2023).
Screen size: about 39,000 compounds; about 1,500 (3.8%) were called active. This excerpt belongs to a sample that is enriched for actives.

Each molecule was assayed on HSkMC (human skeletal muscle cells) (assay: cytotoxicity call (relative viability < 0.9)). Settings: 10 µM.
`Cc1noc(C)c1S(=O)(=O)Nc1ccc2c(c1)C(=O)N([C@@H](C)CO)C[C@H](C)[C@@H](CN(C)C(=O)Nc1ccc(C(F)(F)F)cc1)OCCCC[C@@H](C)O2` was tested, and the cytotoxicity call was “inactive”. `COc1ccc(S(=O)(=O)Nc2ccc3c(c2)CC(=O)N([C@@H](C)CO)C[C@H](C)[C@H](CN(C)Cc2ccc(-c4ccccc4)cc2)O3)cc1` was tested, and the cytotoxicity call was “active”. `O=C(C[C@H]1CC[C@H]2[C@@H](COC[C@@H](O)CN2C(=O)c2ccccc2F)O1)N1CCN(c2ccccc2)CC1` was tested, and the cytotoxicity call was “inactive”. In the case of `C[C@H]1CN([C@@H](C)CO)C(=O)CCCn2nncc2CO[C@H]1CN(C)S(=O)(=O)c1ccc(Cl)cc1`, the cytotoxicity call is reported as “inactive”. For `C[C@@H]1CN([C@H](C)CO)C(=O)c2cccc(NC(=O)C3CCOCC3)c2O[C@@H]1CN(C)S(=O)(=O)c1cccs1`, the cytotoxicity call was “inactive”. `C[C@@H]1CCCCO[C@H](CN(C)Cc2ccncc2)[C@H](C)CN([C@@H](C)CO)C(=O)c2cc(NC(=O)c3ccccc3)ccc2O1` was tested, and the cytotoxicity call was “active”. For `COc1cc2c(=O)c(-c3ccc4c(c3)OCO4)coc2c2c1OC(C)(C)C=C2`, the cytotoxicity call was “inactive”. In the case of `C[C@H](CO)N1C[C@H](C)[C@@H](CN(C)Cc2ccncc2)Oc2c(NC(=O)C3CCOCC3)cccc2C1=O`, the cytotoxicity call is reported as “inactive”. `CN(C)S(=O)(=O)Nc1cccc(N)c1` was tested, and the cytotoxicity call was “inactive”. With `C[C@H](CO)N1C[C@H](C)[C@H](CN(C)Cc2ccc(C(F)(F)F)cc2)Oc2c(NC(=O)Nc3ccccc3)cccc2C1=O` the cytotoxicity call was “inactive”. For `Cc1ccc(S(=O)(=O)N(C)C[C@@H]2Oc3ccc(NS(=O)(=O)c4ccc(F)cc4)cc3CC(=O)N([C@@H](C)CO)C[C@@H]2C)cc1`, the cytotoxicity call was “inactive”. In the case of `COc1ccc([Si](C)(C)[C@H]2[C@H](CC(=O)N(CCO)Cc3ccccc3)O[C@@]3(C(=O)N(Cc4cccc(N5CCCCC5=O)c4)c4ccccc43)[C@@H]2C)cc1`, the cytotoxicity call is reported as “inactive”. In the case of `COc1cccc(NC(=O)N(C)C[C@H]2OCc3ccccc3-c3c(n(C)c4ccccc34)C(=O)N([C@@H](C)CO)C[C@H]2C)c1`, the cytotoxicity call is reported as “inactive”. With `COc1ccc(CN(C)C[C@H]2Oc3ccc(NC(=O)Nc4ccc(C(F)(F)F)cc4)cc3CC(=O)N([C@@H](C)CO)C[C@@H]2C)cc1` the cytotoxicity call was “inactive”. For `C[C@@H]1CN([C@@H](C)CO)C(=O)c2cc(NC(=O)Nc3ccc(C(F)(F)F)cc3)ccc2O[C@H]1CN(C)Cc1ccc(C(F)(F)F)cc1`, the cytotoxicity call was “active”. With `Cc1ccc(S(=O)(=O)Nc2ccc3c(c2)C(=O)N([C@H](C)CO)C[C@@H](C)[C@@H](CN(C)S(C)(=O)=O)O3)cc1` the cytotoxicity call was “inactive”. `O=C(C1=C[C@@H](c2ccc3c(c2)OCO3)C[C@@H](OCCCCO)O1)N1CCN(Cc2ccc3c(c2)OCO3)CC1` was tested, and the cytotoxicity call was “inactive”. `COc1cccc(S(=O)(=O)N(C)C[C@@H]2Oc3c(NC(=O)Nc4cccc5ccccc45)cccc3C(=O)N([C@@H](C)CO)C[C@H]2C)c1` was tested, and the cytotoxicity call was “inactive”. In the case of `C[C@@H]1CCCCO[C@H](CN(C)Cc2ccc3c(c2)OCO3)[C@@H](C)CN([C@@H](C)CO)C(=O)c2cc(NC(=O)Nc3cccc4ccccc34)ccc2O1`, the cytotoxicity call is reported as “inactive”. In the case of `C[C@@H]1CCCCO[C@H](CN(C)Cc2ccc3c(c2)OCO3)[C@H](C)CN([C@@H](C)CO)C(=O)c2cc(NC(=O)Nc3ccc(C(F)(F)F)cc3)ccc2O1`, the cytotoxicity call is reported as “active”. `C[C@@H]1CCCCO[C@@H](CN(C)C(=O)C2CCCCC2)[C@@H](C)CN([C@H](C)CO)C(=O)c2cc(NS(=O)(=O)c3ccc(Cl)cc3)ccc2O1` was tested, and the cytotoxicity call was “active”. For `C[C@@H]1CCCCO[C@H](CN(C)Cc2ccc(Cl)c(Cl)c2)[C@@H](C)CN([C@H](C)CO)C(=O)c2cc(NC(=O)C3CCCCC3)ccc2O1`, the cytotoxicity call was “inactive”. In the case of `COc1ccc([Si](C)(C)[C@H]2[C@H](CCn3cc([C@H](O)c4ccccc4)nn3)O[C@@]3(C(=O)N(C)c4c(Br)cc(C)cc43)[C@@H]2C)cc1`, the cytotoxicity call is reported as “inactive”. In the case of `O=C(CCNCCO)c1ccccc1`, the cytotoxicity call is reported as “inactive”. `C[C@@H]1CN([C@H](C)CO)C(=O)c2cc(NC(=O)C3CCCCC3)ccc2O[C@@H]1CN(C)Cc1ccc(-c2ccccc2)cc1` was tested, and the cytotoxicity call was “inactive”. With `C[C@@H]1CCCCO[C@@H](CN(C)S(=O)(=O)c2ccc(Cl)cc2)[C@H](C)CN([C@@H](C)CO)C(=O)c2cc(NC(=O)Nc3ccc(C(F)(F)F)cc3)ccc2O1` the cytotoxicity call was “inactive”. `C[C@H](CO)N1C[C@H](C)[C@H](CN(C)Cc2ccc(-c3ccccc3)cc2)Oc2ccc(NS(=O)(=O)c3cccs3)cc2C1=O` was tested, and the cytotoxicity call was “inactive”. In the case of `Cc1noc(C)c1NC(=O)Nc1ccc2c(c1)C(=O)N([C@@H](C)CO)C[C@@H](C)[C@H](CN(C)Cc1ccc(C(F)(F)F)cc1)O2`, the cytotoxicity call is reported as “inactive”. `CC(C)Cc1ccc([C@@H](C)C(=O)Nc2ccc(Cl)cc2)cc1` was tested, and the cytotoxicity call was “inactive”. For `Cc1ccc(S(=O)(=O)Nc2ccc3c(c2)C(=O)N([C@@H](C)CO)C[C@@H](C)[C@@H](CN(C)Cc2ccc(Cl)c(Cl)c2)O3)cc1`, the cytotoxicity call was “active”. `COc1cccc(NC(=O)N2C[C@H](O)COC[C@@H]3O[C@@H](CC(=O)NC4Cc5ccccc5C4)CC[C@H]32)c1` was tested, and the cytotoxicity call was “inactive”. With `CC(C)(C)[S@@](=O)N1Cc2cc(C(=O)NCc3ccc4c(c3)OCO4)nc(CCNS(=O)(=O)c3ccccc3)c2[C@H]1CCO` the cytotoxicity call was “inactive”. For `COc1cc2nc(N3CCN(C(=O)c4ccco4)CC3)nc(N)c2cc1OC.Cl`, the cytotoxicity call was “inactive”. `COCC(=O)Nc1ccc2c(c1)C(=O)N(C)C[C@H](OC)[C@@H](C)CN(Cc1ccccc1OC)[C@H](C)CO2` was tested, and the cytotoxicity call was “inactive”. With `Cc1noc(C)c1NC(=O)N(C)C[C@H]1OCCCC[C@@H](C)Oc2ccc(NC(=O)C3CCCCC3)cc2C(=O)N([C@H](C)CO)C[C@@H]1C` the cytotoxicity call was “inactive”. `C[C@H]1CN([C@@H](C)CO)C(=O)Cc2cc(NC(=O)Nc3ccc(C(F)(F)F)cc3)ccc2O[C@H]1CN(C)S(=O)(=O)c1ccc(Cl)cc1` was tested, and the cytotoxicity call was “active”. For `O=C(C[C@H]1C[C@H]2c3cc(NC(=O)c4ccc5c(c4)OCO5)ccc3O[C@H]2[C@@H](CO)O1)NCc1cccnc1`, the cytotoxicity call was “inactive”. `C[C@@H]1CN([C@H](C)CO)C(=O)c2cc(NC(=O)Cc3ccccc3)ccc2O[C@@H](C)CCCCO[C@@H]1CN(C)Cc1ccc(Cl)c(Cl)c1` was tested, and the cytotoxicity call was “inactive”. For `C[C@@H]1CN([C@H](C)CO)C(=O)Cc2cc(NS(=O)(=O)c3cccs3)ccc2O[C@@H]1CN(C)Cc1ccc(Cl)c(Cl)c1`, the cytotoxicity call was “active”. With `C[C@H](CO)N1C[C@H](C)[C@@H](CN(C)S(=O)(=O)c2ccccc2F)Oc2ncc(C#Cc3ccccc3F)cc2C1=O` the cytotoxicity call was “active”. `CC(=O)OC1CC2C(C)(C)C=CCC2(C)C2CCC3(C)C(c4ccoc4)OC(=O)C4OC43C12C` (configuration not stated) was tested, and the cytotoxicity call was “inactive”. In the case of `CO[C@@H](CN(C)S(=O)(=O)c1cccc(Cl)c1)[C@@H](C)CN([C@H](C)CO)S(=O)(=O)c1ccc(Cl)cc1`, the cytotoxicity call is reported as “inactive”.
